HSP90 refold inh: HSP90 refolding inhibition in rabbit reticulocyte lysate. luciferase refolding luminescence, 3 h. inhibition, % at 5.6 µM. 290,000 tested, 0.91% active;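 active = inhibition above the screen-wide mean plus 3 SD, computed separately per campaign, cut at about 16% in these data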;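 note: 0% = DMSO wells and 100% = 60 µM geldanamycin wells; inhibitors lower the luminescence because luciferase stays unfolded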
aSyn UTR inh: MLPCN primary screen, SNCA 5' untranslated region. inhibition, % (tested at 7.5 µM). alpha-synuclein 5'UTR reporter, inhibitor activity. 300,000 tested, 0.82% active; in the data active = inhibition above about 60%;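 note: H4 neuroglioblastoma cells stably carrying SNCA 5'UTR luciferase fusion; 0% = DMSO wells and 100% = positive control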
TRAIL sens C8: sensitizes caspase-8 expressing cells to TRAIL; NB7+C8 cells + TRAIL, ATPlite viability luminescence; inhibition (viability loss, TRAIL sensitization), % at 10 µM; 360,000 tested, 1% active;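 active = compounds causing at least 50% loss of cell viability in the single-dose screen, relative to plate controls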
HIF-2a block: blocks HIF-2a reporter activity | 786-0 RCC cells HIF-2a reporter, luciferase luminescence, overnight | inhibition, % at 18.8 µM | 360,000 tested, 0.72% active;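 active = inhibition of the luminescence signal of 40% or more relative to plate controls, in a single-dose primary screen at 18.75 µM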
TWEAK-Fn14 inh: inhibitors of TWEAK-Fn14 interaction signaling | inhibition, % at 10 µM | TWEAK-stimulated Fn14 reporter cells, luciferase luminescence, 8 h | 360,000 tested, 2% active; in the data active = inhibition above about 50%
TROY NFkB inh: blocks TROY-dependent signaling in reporter cells | Q293 LMP1-TROYcd NF-kB luciferase reporter, 4 h | inhibition, % at 10 µM | 360,000 tested, 0.98% active;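 active = compounds whose plate-normalised and pattern-corrected inhibition of the luciferase reporter signal at the single screening dose is 50% or more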
Mdm2-MdmX confirm: confirmation of inhibitors of human Mdm2/MdmX interaction, set 2; inhibition, % at 8 µM; SaOS-2 split-luciferase Mdm2/MdmX complementation, luminescence; 740 tested, 99% active; shares compounds with HIF-2a block; AID 504601;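 active = mean inhibition of the luminescence signal across two replicates at or above 26 percent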
Target sequence (O15151 whole entry, looked up): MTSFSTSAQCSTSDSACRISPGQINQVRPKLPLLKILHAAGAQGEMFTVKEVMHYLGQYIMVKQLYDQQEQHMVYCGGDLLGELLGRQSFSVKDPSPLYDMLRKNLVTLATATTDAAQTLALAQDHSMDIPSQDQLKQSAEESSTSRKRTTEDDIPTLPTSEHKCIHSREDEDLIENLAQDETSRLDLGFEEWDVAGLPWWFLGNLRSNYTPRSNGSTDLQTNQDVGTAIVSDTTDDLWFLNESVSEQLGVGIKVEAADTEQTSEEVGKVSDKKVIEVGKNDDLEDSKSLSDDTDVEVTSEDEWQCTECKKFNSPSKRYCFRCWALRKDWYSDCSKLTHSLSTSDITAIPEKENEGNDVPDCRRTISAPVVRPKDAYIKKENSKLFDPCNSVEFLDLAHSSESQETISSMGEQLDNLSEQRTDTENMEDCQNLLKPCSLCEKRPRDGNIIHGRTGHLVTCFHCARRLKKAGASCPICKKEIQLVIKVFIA
Target sequence (Q00987 whole entry, looked up): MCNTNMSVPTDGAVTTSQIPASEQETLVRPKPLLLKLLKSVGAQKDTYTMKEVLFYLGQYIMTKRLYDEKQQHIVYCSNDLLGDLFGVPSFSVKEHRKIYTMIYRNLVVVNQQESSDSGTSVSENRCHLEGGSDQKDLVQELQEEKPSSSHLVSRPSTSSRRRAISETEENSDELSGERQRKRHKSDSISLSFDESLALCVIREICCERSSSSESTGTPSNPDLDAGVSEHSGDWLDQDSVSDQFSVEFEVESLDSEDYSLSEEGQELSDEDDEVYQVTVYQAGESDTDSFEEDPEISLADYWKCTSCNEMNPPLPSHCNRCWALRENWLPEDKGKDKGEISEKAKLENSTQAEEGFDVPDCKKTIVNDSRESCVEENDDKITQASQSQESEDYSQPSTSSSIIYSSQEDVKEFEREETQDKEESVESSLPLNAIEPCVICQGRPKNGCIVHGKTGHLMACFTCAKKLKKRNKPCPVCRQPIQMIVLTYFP
HIF-2a conf: HIF-2a inhibition, single concentration confirmation | shares compounds with HIF-2a block | 786-0 RCC cells, HIF-2a luciferase reporter luminescence, overnight | inhibition, % at 18.8 µM | 1,800 tested, 56% active | AID 651580;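 active = mean inhibition across four replicates of at least 40 percent at the single tested concentration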
HIF-1a counter: HIF-1a inhibition counter-screen for HIF-2a hits; shares compounds with HIF-2a block; MiaPaCa-2 HIF-1a luciferase reporter, desferoxamine, overnight; inhibition, % at 18.8 µM; 1,800 tested, 72% active;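 active = mean inhibition of the reporter signal across four replicates at the single tested dose of 50% or more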
* hit, by the source's call; / = no result given. An excerpt weighted towards active compounds, which were near 3.9% of everything screened.

SMILES	HSP90 refold inh	aSyn UTR inh	TRAIL sens C8	HIF-2a block	TWEAK-Fn14 inh	TROY NFkB inh	Mdm2-MdmX confirm	HIF-2a conf	HIF-1a counter
CC(C)(C)c1ccc(C(=O)N2CCCCCC2=O)cc1	1.4	90.7*	-0.2	88.6*	44.7	31.8	/	94.8*	81.7*
CCCCCCn1cc(CN2CC(N(C)CCC)CS2(=O)=O)nn1 (stereo not drawn)	/	/	-4.2	7.3	14.2	-7.9	/	/	/
COc1ccccc1-c1cc(C(F)(F)F)nc(S(=O)(=O)CCCC(=O)O)n1	5.7	8.1	-16.5	-1.2	27.8	13.7	/	/	/
Cc1cccc(C)c1NC(=O)C1(C)CSCC(=O)N1C1CCN(Cc2ccccc2)CC1 (stereo not drawn)	/	/	-5.1	13.9	/	/	/	/	/
CC(C)C[C@H](NC(=O)c1nc[nH]c1C(=O)N1CCN(C(=O)OC(C)(C)C)CC1)C(=O)OC(C)(C)C	10.7	-8.9	23.8	-10.9	-2.6	1.9	99.2*	/	/
Cc1ccc(C(=O)CC2(O)C(=O)N(CCc3ccccc3)c3ccc(Br)cc32)o1 (stereo not drawn)	0.8	-4.7	-7.5	11.2	13.1	12.4	/	/	/
C=C1CC(COc2cc(=O)oc3ccccc23)(c2ccccc2)OC1=O (stereo not drawn)	/	/	93.3*	90.1*	66.5*	57.8*	/	57.1*	106.0*
O=c1[nH]c(CN2CCN(S(=O)(=O)/C=C/c3ccccc3)CC2)nc2cc(Cl)ccc12	-1.5	19.5	25.4	50.0*	-3.2	5.4	/	18.1	93.1*
CN(C)CCCN(C(=O)c1cc2cc([N+](=O)[O-])ccc2s1)c1nc2cc3c(cc2s1)OCCO3	/	-5.2	91.3*	75.6*	-334.3	63.8*	/	29.4	104.0*
Cc1ccc(C(C)C)c(OCc2ccc(C(=O)N/N=C/c3ccc(C(=O)O)cc3)cc2)c1	9.0	37.3	15.5	67.0*	11.3	-24.4	/	81.1*	-13.0
OC(c1cc(-c2ccc(C(F)(F)F)cc2)nc(C(F)(F)F)c1)C1CCCCN1 (stereo not drawn)	3.1	103.5*	34.8	75.3*	-3.2	31.7	103.2*	5.4	106.5*
CCOc1ccc(-c2ccc(SCC(=O)NC3CCCCC3)nn2)cc1	-2.5	-68.9	49.3	-143.4	-28.8	-23.9	/	/	/
COc1ccc(NC(=O)N2CCCc3ccccc32)cc1	1.6	-45.6	-0.6	-72.4	16.9	-27.0	/	/	/
COc1ccc(/C=C2\SC(=S)N(CCCC(=O)Nc3ccc(O)cc3)C2=O)cc1	3.0	77.7*	2.6	44.6*	5.6	17.4	103.0*	/	/
COc1ccccc1CCC(=O)NNC(=O)Cn1nc(C)cc1C	/	/	-0.9	14.2	10.3	7.3	/	/	/
Cn1c(=O)n(C)c2cc(NC(=O)CCl)ccc21	3.5	-180.0	15.4	51.0*	17.2	-6.0	/	22.9	80.9*
O=S1(=O)CCN(Cc2cccnc2)CC1	/	/	-9.6	10.7	15.3	-1.0	/	/	/
COc1ccc(-c2cnc3c(NC=O)cc(-c4ccc(C(=O)N5CCOCC5)cc4)cn23)cc1OC	/	/	15.8	41.0*	-16.4	13.6	/	45.2*	69.4*
CCN(CC(=O)Nc1c(F)cccc1F)C(=O)c1ccc(OC)c(S(=O)(=O)NC2CCCC2)c1	/	/	12.9	2.5	-4.9	0.7	/	/	/
C=CS(=O)(=O)N(Cc1ccc(Cl)c(Cl)c1)C[C@@H](O)CO	/	/	-0.9	0.8	32.3	-10.6	94.0*	/	/
COC(=O)COc1ccc(S(=O)(=O)NCCC2=CCCCC2)cc1Cl	3.6	20.2	-22.6	56.6*	-5.5	7.3	/	22.1	-9.3
O=C(NCC1CCCO1)c1c(O)c2cccc3c2n(c1=O)CC3 (stereo not drawn)	2.2	-26.2	-2.4	-50.3	6.0	-2.9	71.0*	/	/
Cc1cc(Cl)n2nc(C)c(-c3ccc(Cl)cc3)c2n1	-1.9	/	40.7	66.5*	12.7	-9.6	/	8.8	100.1*
Cn1cc(C(=O)O)c(-c2ccc3c(c2)OCCCO3)n1	-3.3	-11.4	-1.7	2.5	-3.1	-17.8	/	/	/

High-throughput results from PubChem.
